# Measurements: ChEMBL document CHEMBL3988442, “University of Dundee, Small-Polar-MMV Screening Library” (2021)
# For part of these data: Entries with a potency or affinity are not part of this list.
# What was measured:
# Set-up in all cases: scale not given: direction of the effect not stated beside the values
# [1] = molecular target: Protein translocase subunit SecA (Escherichia coli (strain K12)) (UniProt P10408); assay: Assay to Identify E. coli SecA ATPase Inhibitors; format: functional; conditions: 30 µM
# [2] = molecular target: T1, Ubiquitin-activating enzyme e1, putative (Leishmania donovani (strain BPK282A1)) (UniProt E9BSI1); assay: Leishmania donovani Ubiquitin Activating Enzyme (LdE1); format: functional; conditions: 30 µM
# T1 sequence (whole entry): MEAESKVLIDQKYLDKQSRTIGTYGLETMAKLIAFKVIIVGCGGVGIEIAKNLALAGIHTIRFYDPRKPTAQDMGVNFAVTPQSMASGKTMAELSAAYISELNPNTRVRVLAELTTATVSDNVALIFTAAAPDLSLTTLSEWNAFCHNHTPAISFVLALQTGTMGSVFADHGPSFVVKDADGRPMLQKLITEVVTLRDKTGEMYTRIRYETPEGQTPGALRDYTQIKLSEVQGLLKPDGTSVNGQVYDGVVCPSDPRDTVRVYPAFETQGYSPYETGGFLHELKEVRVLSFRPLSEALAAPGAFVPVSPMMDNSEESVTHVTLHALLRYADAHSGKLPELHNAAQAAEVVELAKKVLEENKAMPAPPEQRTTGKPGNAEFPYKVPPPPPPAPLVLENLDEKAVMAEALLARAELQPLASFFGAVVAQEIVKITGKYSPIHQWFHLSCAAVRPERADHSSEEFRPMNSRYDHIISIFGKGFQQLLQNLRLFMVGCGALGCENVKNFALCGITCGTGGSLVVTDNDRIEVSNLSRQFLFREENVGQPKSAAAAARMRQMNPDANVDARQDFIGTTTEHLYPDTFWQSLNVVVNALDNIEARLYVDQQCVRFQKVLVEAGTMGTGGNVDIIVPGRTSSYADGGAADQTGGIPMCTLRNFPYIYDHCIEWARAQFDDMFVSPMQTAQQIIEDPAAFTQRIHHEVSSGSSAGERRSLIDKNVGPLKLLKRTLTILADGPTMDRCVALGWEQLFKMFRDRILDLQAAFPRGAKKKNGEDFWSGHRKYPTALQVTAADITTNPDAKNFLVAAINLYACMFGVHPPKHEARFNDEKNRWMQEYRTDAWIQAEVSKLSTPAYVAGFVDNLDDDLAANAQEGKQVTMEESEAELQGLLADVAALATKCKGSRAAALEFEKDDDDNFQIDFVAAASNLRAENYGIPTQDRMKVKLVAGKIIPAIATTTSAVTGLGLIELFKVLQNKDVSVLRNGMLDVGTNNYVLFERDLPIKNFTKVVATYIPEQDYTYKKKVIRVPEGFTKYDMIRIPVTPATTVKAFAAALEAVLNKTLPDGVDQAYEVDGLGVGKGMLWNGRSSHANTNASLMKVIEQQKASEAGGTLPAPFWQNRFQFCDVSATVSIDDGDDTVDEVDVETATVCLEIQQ
# [3] = molecular target: AMP-activated protein kinase, AMPK (Homo sapiens) (UniProt P54646+O43741+P54619+Q9UGJ0+Q9Y478+Q13131+Q9UGI9); assay: AMP-dependent Kinase enzyme assay. An in vitro enzyme assay that detects ADP turnover that is directly proportional to AMPK activity. This uses naive AMPK that is activated during the assay with MK-8722; format: functional; conditions: 30 µM
# [4] = molecular target: Sialic acid-binding Ig-like lectin 9 (Homo sapiens) (UniProt Q9Y336); assay: Hs-Siglec9 ALPHAscreen SOP 20170721; conditions: 10 µM
# Trypanosoma cruzi = assay: Trypanosoma cruzi phosphomannomutase and mannose-1-phosphate guanylyltransferase assay; format: functional; conditions: 10 µM
# [5] = molecular target: T2, Arginase-2, mitochondrial (Homo sapiens) (UniProt P78540); assay: in vitro enzyme assay to detect the production of urea directly proportional to the activity of Arginase II; format: functional; conditions: 33.3 µM; further: in the data most compounds retested in dose-response had high values
# T2 sequence (whole entry): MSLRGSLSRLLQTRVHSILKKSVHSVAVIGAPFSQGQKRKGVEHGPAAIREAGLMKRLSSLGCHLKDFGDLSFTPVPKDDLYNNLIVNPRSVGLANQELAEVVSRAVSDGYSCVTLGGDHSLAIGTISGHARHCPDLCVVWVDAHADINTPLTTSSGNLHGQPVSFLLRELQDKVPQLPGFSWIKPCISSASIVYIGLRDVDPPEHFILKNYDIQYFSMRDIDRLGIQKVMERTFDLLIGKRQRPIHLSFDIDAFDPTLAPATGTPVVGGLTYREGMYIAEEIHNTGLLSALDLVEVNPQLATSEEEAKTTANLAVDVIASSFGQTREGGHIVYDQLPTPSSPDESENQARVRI
# [6] = molecular target: T3, Proteasome subunit beta (Trypanosoma cruzi) (UniProt O96673); assay: Trypanosoma cruzi proteasome chymotrypsin-like activity (TcProtChymo) assay.; further: in the data most compounds retested in dose-response had high values; format: functional; conditions: 9.37 µM
# T3 sequence (whole entry): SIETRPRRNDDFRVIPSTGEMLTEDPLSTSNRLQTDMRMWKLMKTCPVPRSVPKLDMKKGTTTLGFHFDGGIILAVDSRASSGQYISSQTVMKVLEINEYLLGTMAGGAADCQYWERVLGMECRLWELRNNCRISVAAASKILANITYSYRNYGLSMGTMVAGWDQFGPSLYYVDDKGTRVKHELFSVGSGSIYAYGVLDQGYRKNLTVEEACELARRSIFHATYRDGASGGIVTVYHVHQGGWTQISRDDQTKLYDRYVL
# Homo sapiens = organism: Homo sapiens; assay: To identify inhibition of the IFN signalling (Jak-Stat) pathway via expression of an eGFP reporter gene under the control of an IFN-stimulated response element (ISRE) containing MxA promoter.; format: functional; conditions: 30 µM
# [7] = molecular target: T4, Tyrosyl-tRNA synthetase, putative (Trypanosoma cruzi (strain CL Brener)) (UniProt Q4DSP6); assay: Trypanosoma cruzi tyrosyl tRNA synthetase (TcYRS) _High Tyrosine SOP; format: functional; conditions: 30 µM; further: in the data most compounds retested in dose-response had high values
# T4 sequence (whole entry): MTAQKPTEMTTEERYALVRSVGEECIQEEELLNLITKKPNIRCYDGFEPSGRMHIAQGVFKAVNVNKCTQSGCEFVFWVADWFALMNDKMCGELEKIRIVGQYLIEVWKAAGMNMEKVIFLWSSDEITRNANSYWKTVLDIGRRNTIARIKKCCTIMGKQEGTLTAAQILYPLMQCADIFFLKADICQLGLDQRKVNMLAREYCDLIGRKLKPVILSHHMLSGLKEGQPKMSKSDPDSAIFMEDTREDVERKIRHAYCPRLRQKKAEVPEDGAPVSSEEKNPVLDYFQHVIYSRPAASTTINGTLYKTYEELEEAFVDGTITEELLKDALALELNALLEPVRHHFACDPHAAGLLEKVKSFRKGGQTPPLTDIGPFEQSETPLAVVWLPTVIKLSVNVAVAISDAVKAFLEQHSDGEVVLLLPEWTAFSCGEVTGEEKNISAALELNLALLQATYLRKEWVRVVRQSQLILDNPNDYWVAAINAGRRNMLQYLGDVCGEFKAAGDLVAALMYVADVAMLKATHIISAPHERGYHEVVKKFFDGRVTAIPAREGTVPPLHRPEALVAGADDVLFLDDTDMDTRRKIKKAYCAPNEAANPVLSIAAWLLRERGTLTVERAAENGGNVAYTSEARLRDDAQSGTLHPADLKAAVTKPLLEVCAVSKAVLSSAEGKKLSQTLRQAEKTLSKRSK
# [8] = molecular target: T4, Tyrosyl-tRNA synthetase, putative (Trypanosoma cruzi (strain CL Brener)); assay: Trypanosoma cruzi tyrosyl tRNA synthetase (TcYRS) SOP; format: functional; conditions: 30 µM
# [9] = molecular target: Chromo domain-containing protein 1 (Saccharomyces cerevisiae (strain ATCC 204508 / S288c) (Baker's yeast)) (UniProt P32657); assay: ScCHD-1 Enzyme Inhibition Assay; format: functional; conditions: 30 µM; further: in the data most compounds retested in dose-response had high values
# Chromo domain-containing protein 1 (Saccharomyces cerevisiae (strain ATCC 204508 / S288c) (Baker's yeast)), sequence (P32657 whole entry, the tested form may be a part): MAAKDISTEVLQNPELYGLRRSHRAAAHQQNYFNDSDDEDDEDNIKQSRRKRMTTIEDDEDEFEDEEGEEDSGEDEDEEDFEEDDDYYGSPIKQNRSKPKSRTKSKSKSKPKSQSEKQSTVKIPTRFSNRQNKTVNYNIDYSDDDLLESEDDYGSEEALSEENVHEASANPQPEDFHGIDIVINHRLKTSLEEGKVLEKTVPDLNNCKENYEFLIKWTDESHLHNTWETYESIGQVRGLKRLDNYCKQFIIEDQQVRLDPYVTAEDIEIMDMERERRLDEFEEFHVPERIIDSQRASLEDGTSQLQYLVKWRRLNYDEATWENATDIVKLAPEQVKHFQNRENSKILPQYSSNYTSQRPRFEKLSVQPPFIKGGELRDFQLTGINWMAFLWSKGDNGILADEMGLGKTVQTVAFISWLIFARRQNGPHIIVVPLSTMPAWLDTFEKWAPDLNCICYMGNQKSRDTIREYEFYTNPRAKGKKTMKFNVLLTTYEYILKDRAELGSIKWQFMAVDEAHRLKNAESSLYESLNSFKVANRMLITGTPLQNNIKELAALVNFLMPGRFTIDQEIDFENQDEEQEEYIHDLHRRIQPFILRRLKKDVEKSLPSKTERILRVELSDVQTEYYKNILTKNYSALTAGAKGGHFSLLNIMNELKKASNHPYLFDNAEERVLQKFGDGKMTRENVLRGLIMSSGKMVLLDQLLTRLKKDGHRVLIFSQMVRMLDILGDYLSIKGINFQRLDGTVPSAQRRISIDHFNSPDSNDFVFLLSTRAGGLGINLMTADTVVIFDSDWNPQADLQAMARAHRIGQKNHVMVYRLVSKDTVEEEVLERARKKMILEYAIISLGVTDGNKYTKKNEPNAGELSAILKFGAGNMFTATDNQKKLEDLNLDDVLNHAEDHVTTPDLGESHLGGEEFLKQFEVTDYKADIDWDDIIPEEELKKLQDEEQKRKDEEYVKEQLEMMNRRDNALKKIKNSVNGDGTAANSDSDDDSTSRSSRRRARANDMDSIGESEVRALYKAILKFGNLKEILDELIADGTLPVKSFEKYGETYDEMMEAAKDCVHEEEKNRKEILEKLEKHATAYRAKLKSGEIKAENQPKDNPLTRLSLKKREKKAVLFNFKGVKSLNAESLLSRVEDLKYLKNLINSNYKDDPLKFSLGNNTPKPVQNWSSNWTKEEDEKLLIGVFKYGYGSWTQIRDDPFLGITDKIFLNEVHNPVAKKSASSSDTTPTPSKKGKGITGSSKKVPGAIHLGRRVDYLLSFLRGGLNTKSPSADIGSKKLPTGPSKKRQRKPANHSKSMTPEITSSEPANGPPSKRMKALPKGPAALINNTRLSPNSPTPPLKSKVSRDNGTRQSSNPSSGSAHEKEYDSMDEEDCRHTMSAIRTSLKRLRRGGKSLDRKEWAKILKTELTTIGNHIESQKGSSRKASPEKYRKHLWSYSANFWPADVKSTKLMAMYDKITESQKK
# Sialic acid-binding Ig-like lectin 9 (Homo sapiens), sequence (Q9Y336 whole entry): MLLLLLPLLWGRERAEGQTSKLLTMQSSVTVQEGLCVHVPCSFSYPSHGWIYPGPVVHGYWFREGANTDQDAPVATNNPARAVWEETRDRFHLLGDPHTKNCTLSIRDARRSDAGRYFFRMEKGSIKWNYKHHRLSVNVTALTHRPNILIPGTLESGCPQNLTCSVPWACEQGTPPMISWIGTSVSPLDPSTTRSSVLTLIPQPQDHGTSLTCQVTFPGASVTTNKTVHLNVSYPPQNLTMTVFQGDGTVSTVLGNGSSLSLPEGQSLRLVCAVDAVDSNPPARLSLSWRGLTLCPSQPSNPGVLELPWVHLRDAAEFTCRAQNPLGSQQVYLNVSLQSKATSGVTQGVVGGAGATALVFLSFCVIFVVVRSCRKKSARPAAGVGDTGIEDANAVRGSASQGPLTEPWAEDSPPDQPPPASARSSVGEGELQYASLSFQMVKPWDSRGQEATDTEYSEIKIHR
# Protein translocase subunit SecA (Escherichia coli (strain K12)), sequence (P10408 whole entry): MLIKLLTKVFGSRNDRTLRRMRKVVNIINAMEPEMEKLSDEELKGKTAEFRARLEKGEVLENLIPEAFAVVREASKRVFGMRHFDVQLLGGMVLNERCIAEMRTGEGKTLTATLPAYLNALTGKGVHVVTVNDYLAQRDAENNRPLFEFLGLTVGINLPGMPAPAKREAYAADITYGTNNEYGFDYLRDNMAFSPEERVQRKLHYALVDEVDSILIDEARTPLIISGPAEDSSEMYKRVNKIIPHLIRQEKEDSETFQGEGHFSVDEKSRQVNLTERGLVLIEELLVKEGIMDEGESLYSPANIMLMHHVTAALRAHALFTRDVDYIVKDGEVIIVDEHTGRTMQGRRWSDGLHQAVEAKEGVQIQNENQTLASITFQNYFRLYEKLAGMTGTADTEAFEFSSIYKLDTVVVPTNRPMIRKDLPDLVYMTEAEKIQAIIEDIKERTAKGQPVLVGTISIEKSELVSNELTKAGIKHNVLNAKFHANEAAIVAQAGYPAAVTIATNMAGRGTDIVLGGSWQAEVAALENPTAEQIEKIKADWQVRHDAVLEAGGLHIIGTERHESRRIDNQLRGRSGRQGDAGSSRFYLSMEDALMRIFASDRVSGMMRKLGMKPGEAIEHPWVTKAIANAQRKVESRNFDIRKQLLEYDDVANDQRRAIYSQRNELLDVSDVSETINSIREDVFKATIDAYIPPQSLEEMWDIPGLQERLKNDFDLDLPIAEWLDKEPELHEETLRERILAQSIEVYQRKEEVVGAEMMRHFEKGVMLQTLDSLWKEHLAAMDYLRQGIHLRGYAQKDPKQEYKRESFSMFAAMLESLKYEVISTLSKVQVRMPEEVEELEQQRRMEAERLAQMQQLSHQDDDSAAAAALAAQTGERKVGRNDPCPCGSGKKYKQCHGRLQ
SMILES,Percent Effect [1] [%],Percent Effect [2] [%],Percent Effect [3] [%],Percent Effect [4] [%],Percent Effect (Trypanosoma cruzi) [%],Percent Effect [5] [%],Percent Effect [6] [%],Percent Effect (Homo sapiens) [%],Percent Effect [7] [%],Percent Effect [8] [%],Percent Effect [9] [%]
Cc1csc(CNC(=O)Nc2cc(C(F)(F)F)c[nH]c2=O)n1,-1.61,6.94,2.39,2.89,6.71,1.77,13.3,8.26,7.37,10.3,-3.2
CCc1nccn1C1CCCN(C(=O)Cc2cn3ccccc3n2)C1 (centres undefined),-4.36,8.86,-1.52,-5.05,3.18,-1.5,13.2,17.9,-1.04,10.1,-29
COc1cccc(C2CC(=O)Nc3nc(N)sc32)c1OC (centres undefined),70.6,26.3,-56.4,-2.19,7.3,21.3,10.3,-3.92,-4.25,-36.4,-8.65
COc1cccc2c1OCC(NC(=O)NC1CCN(C3CC3)CC1)C2 (centres undefined),-3.95,0,4.77,0.911,4.77,0,10.6,3.27,6.38,7.79,-0.292
Cc1cnn(C2CN(Cc3nc(-c4ccco4)no3)C2)c1,-7.03,13,26.4,11.1,0.374,-0.356,5.41,10.2,10.7,19.5,-2.84
CC1(C)Cc2ccccc2-c2nc(NCCO)[nH]c(=O)c21,-5.03,13.2,56,4.58,-3.02,3.55,20,31.2,6.38,13,-12.3
O=C(c1ccoc1)N1CC[C@@H]2[C@H]1CCC(=O)N2c1ccccc1,-4.24,10.7,10.1,-2.97,-1.97,-1.63,5.02,10.8,9.57,14.1,-0.93
CCc1nc(CN2CCCC(NCc3ccc(C(N)=O)cc3)C2)no1 (centres undefined),-4.14,2.53,-1.56,9.52,2.93,1.14,-0.246,12.3,-0.493,1.27,-2.88
Fc1ccccc1-c1noc2c1CN(CC1CC1)CC2,-0.719,13.7,1.26,4.91,5.68,1.36,17,11.6,7.53,20,-0.386
